For 83 compounds, cell viability results are on record in the supplement of paper PMC11150407.

Where a name gives a salt, the structure may show the parent alone. About 180 (8.6%) of roughly 2,100 compounds showed an effect of 50% or more. Shown is part of a subset that was picked to be rich in strong results.

The test system of this experiment is MOLM1 and UCSD/AML1 (averaged). Briefly: cell viability relative to DMSO control (POC); higher = less growth inhibition. The following applies: 1 µM; 72 h. The procedure:
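Primary viability screen in the 3q26 EVI1-high AML cell lines MOLM1 and UCSD/AML1 (1.5e3 cells/well, 384-well), compounds at 1 uM for 72 h. ATP CellTiter-Glo read-out given as percent of viable cells over DMSO control (POC), averaged over duplicates. DMSO was the negative control and 5 uM etoposide the positive control. This mapping covers the MicroSource Spectrum and Selleck anticancer libraries (drug names).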
In general, cell viability refers to a read-out of living cells in per cent, often relative to untreated cells. On to `COC(=O)Nc1ccc(-c2nc(N3CCOCC3)c3cnn(C4CCN(C(=O)OC)CC4)c3n2)cc1`, for which the cell viability stood at 25.9%. Under `c1ccc2c(-c3cnn4cc(-c5ccc(N6CCNCC6)cc5)cnc34)ccnc2c1` stands 37.8%; under `NC1(C(=O)O)CCCC1`, 93.7%. As for `CC/C(=C(\c1ccccc1)c1ccc(OCCN(C)C)cc1)c1ccccc1`, the cell viability was 105%. As for `CN(C)Cc1c(C(=O)NCCOc2ccc(C(=O)NO)cc2)oc2ccccc12`, the cell viability stood at 1.01%. Next, `COc1cc(C(=O)NCc2ccc(OCCN(C)C)cc2)cc(OC)c1OC`: 97.1%; `CC/C(=C(\c1ccccc1)c1ccc(OCCN(C)C)cc1)c1ccccc1` [Tamoxifen Citrate (Nolvadex)]: 53.6%. As for `C=CCSCC=C`, the cell viability came out at 97.3%. Under `CCCc1cc(OC)c2c(c1)OCO2` stands 90.2%; under `C[C@H](NC(=O)Cc1cc(F)cc(F)c1)C(=O)N[C@@H]1C(=O)N(C)c2ccccc2-c2ccccc21`, 101%.

Turning to `COc1c(C)c2c(c(O)c1C/C=C(\C)CCC(=O)OCCN1CCOCC1)C(=O)OC2` [Mycophenolate mofetil (CellCept)], the cell viability was determined as 53%. Under `COc1c(C)c2c(c(O)c1C/C=C(\C)CCC(=O)O)C(=O)OC2` stands 44%; under `COC1=C(OC)C(=O)C(C/C=C(\C)CC/C=C(\C)CC/C=C(\C)CC/C=C(/C)CC/C=C(\C)CC/C=C(\C)CC/C=C(\C)CC/C=C(\C)CC/C=C(\C)CCC=C(C)C)=C(C)C1=O`, 85.7%; under `COc1c(C)c2c(c(O)c1C/C=C(\C)CCC(=O)O)C(=O)OC2` [Mycophenolic (Mycophenolate)], 42.4%. Regarding `C=C[C@@]1(C)CC(=O)[C@@]2(O)[C@](C)(O1)[C@@H](O)[C@@H](O)C1C(C)(C)CC[C@H](O)[C@@]12C` (stereo partly drawn), the cell viability was 98.8%. As for `COc1ccc(C(=O)O)c(O)c1OC`, the cell viability amounted to 97.8%. Under `COc1ccc([C@H]2COc3c(ccc(O)c3OC)C2)c(OC)c1O` stands 116%; under `CC(C=CC(=O)NO)=CC(C)C(=O)c1ccc(N(C)C)cc1` (stereo not drawn) [Trichostatin A (TSA)], 1.52%; under `O=C(Cn1ccnc1[N+](=O)[O-])NCCO`, 94.5%. Under `Cc1csc(-c2nnc(Nc3ccc(Oc4ncccc4-c4ccnc(N)n4)cc3)c3ccccc23)c1` stands 51.5%; under `N=C1C=CC(=C(c2ccc(N)cc2)c2ccc(N)cc2)C=C1`, 82.5%. Under `CN(C)c1ccc(C(=C2C=CC(=[N+](C)C)C=C2)c2ccc(N(C)C)cc2)cc1` stands 0.942%; under `CCCCCCCCCCCCCc1ccco1`, 97.1%; under `C[C@H](CCC(=O)O)[C@H]1CC[C@H]2[C@@H]3CC[C@@H]4CCCC[C@]4(C)[C@H]3CC[C@]12C`, 98.9%.

On to `C[C@@H]1O[C@@H](O[C@H]2[C@H](O[C@H]3CC[C@@]4(C)[C@@H](CC[C@]5(C)[C@@H]4CC=C4[C@@H]6CC(C)(C)CC[C@]6(C(=O)O[C@@H]6O[C@H](CO[C@@H]7O[C@H](CO)[C@@H](O[C@@H]8O[C@@H](C)[C@H](O)[C@@H](O)[C@H]8O)[C@H](O)[C@H]7O)[C@@H](O)[C@H](O)[C@H]6O)CC[C@]45C)[C@]3(C)CO)OC[C@H](O)[C@@H]2O)[C@H](O)[C@H](O)[C@H]1O`, for which the cell viability was 89.5%.

As to `COCC[n+]1c2c(n(Cc3cnccn3)c1C)C(=O)c1ccccc1C2=O` [YM155 (Sepantronium Bromide)], the cell viability was 3.93%. Next, `CC(C)CCC[C@@H](C)[C@H]1CC[C@H]2[C@@H]3CC=C4CC(=O)CC[C@]4(C)[C@H]3CC[C@]12C`: 87.5%. As to `COC(=O)c1c(OC)cc2c(c1C)Oc1c(Cl)c(O)c(Cl)c(C)c1C(=O)O2`, the cell viability was determined as 107%. Next, `OC(Cn1cncn1)(Cn1cncn1)c1ccc(F)cc1F`: 95.1%; `Cc1c(NC(=O)OC[C@@H]2COCCN2)cn2ncnc(Nc3ccc4c(cnn4Cc4cccc(F)c4)c3)c12`: 119%; `C=C1C2CC[C@@]3(C)[C@H](c4ccoc4)OC(=O)C[C@]13O[C@H]1CC(=O)C(C)(C)[C@H](C(O)C(=O)OC)[C@@]21C` (stereo partly drawn): 99.4%. Under `CC(C)C[C@H](NC(=O)CNC(=O)c1cc(Cl)ccc1Cl)B1OC(=O)C(CC(=O)O)(CC(=O)O)O1` stands 1.16%; under `CC(C)C[C@H](NC(=O)CNC(=O)c1cc(Cl)ccc1Cl)B(O)O` [Ixazomib (MLN2238)], 1.39%.

Take `O=C(CNC(=O)c1ccc(Cl)cc1)NO`: the cell viability was 107%. Next, `CC(=O)Oc1ccc2c(c1)CC[C@@H]1[C@@H]2CC[C@]2(C)[C@@H](OC(C)=O)CC[C@@H]12`: 87.5%.

As to `O=C(O)Cc1cc(I)c(Oc2cc(I)c(O)c(I)c2)c(I)c1`, the cell viability worked out at 97.8%.

On to `CC(=O)O[C@@H]1C[C@H]2C(C)(C)C(=O)C=C[C@]2(C)[C@H]2CC[C@@]3(C)[C@H](c4ccoc4)OC(=O)[C@H]4O[C@]43[C@@]21C`, for which the cell viability came out at 82.8%.

As to `COC1(C)CCC2OC2(C)CCC2C1CC2(C)C` (stereo not drawn), the cell viability was 102%. Under `CC(C)=CCC[C@](C)(O)C1CC=C(C)CC1` (stereo partly drawn) stands 105%; under `COc1cc2nccc(Oc3ccc(NC(=O)NC4CC4)c(Cl)c3)c2cc1C(N)=O` [E7080 (Lenvatinib)], 58%; under `COc1cc2nccc(Oc3ccc(NC(=O)Nc4cc(C)on4)c(Cl)c3)c2cc1OC` [Tivozanib (AV-951)], 31.8%.

`O=C(Oc1cc(O)cc2c1C[C@@H](OC(=O)c1cc(O)c(O)c(O)c1)[C@@H](c1cc(O)c(O)c(O)c1)O2)c1cc(O)c(O)c(O)c1`: the cell viability was 104%. Next, `Cc1cc(O)c(C=O)c2c1C(=O)Oc1c(COC(=O)/C=C/C(=O)O)c(O)c(C(=O)O)c(C)c1O2`: 104%; `Cc1ccc2c(=O)c3cccc(CC(=O)O)c3oc2c1C`: 99.8%; `Cc1coc2c1C(=O)C(=O)c1c-2ccc2c1CCCC2(C)C`: 118%. In the case of `C=CC(C1=CC(=O)C=CC1=O)c1ccccc1` (stereo not drawn), the cell viability was determined as 103%. Next, `C=C[C@@H](C1=CC(=O)C(OC)=C(OC)C1=O)c1ccccc1`: 8.05%; `C=CC(C1=CC(=O)C(OC)=CC1=O)c1ccccc1` (stereo not drawn): 79.2%.

`CC1=C2C(O)C(=O)OC3CC4C(C)(C)C(=O)C=C[C@]4(C)C(CC1)[C@]23C` (stereo partly drawn): the cell viability was 89.3%. In the case of `CCCS(=O)(=O)Nc1ccc(F)c(C(=O)c2c[nH]c3ncc(-c4ccc(Cl)cc4)cc23)c1F` [Vemurafenib (PLX4032)], the cell viability is 114%. Next, `COc1ncc(-c2ccc3nccc(-c4ccnnc4)c3c2)cc1NS(=O)(=O)c1ccc(F)cc1F`: 12.4%.

Take `COc1ccc2c(C)cc(=O)oc2c1`: the cell viability was 110%. Next, `COC(=O)CC1C(C)(C)C(OC(C)=O)[C@@H]2[C@@H](OC(C)=O)[C@]34O[C@@]2(O)[C@]1(C)C3CC[C@]1(C)C4=CC(=O)O[C@H]1c1ccoc1` (stereo partly drawn): 83.6%; `O=C(OCC(O)CO)c1ccccc1Nc1ccnc2cc(Cl)ccc12` (stereo not drawn): 104%. Under `O=C(NOCC1CC1)c1ccc(F)c(F)c1Nc1ccc(I)cc1Cl` stands 33.2%. Next, `O=C(NOC[C@H](O)CO)c1ccc(F)c(F)c1Nc1ccc(I)cc1F`: 49.5%. As for `NC(C(=O)O)C(O)C(=O)O` (stereo not drawn) [d,l-threo-3-HYDROXYASPARTIC ACID], the cell viability came to 129%. Under `CC(=O)OC1CCC2(C)C(=CCC3C2CCC2(C)C(C(C)CCCC(C)C)CCC32)C1` (stereo not drawn) stands 97.3%; under `COc1cc(O)cc(OC)c1OC`, 95.9%; under `COC(=O)/C(=C1/OC(=O)C(c2ccccc2)=C1O)c1ccccc1`, 102%. Next, `C[C@@H](N)[C@H]1CC[C@H](C(=O)Nc2ccncc2)CC1`: 102%; `Cc1cc(Nc2cc(N3CCN(C)CC3)nc(Sc3ccc(NC(=O)C4CC4)cc3)n2)n[nH]1` [VX-680 (MK-0457, Tozasertib)]: 22%. Under `Cc1cc(Nc2cc(N3CCN(C)CC3)nc(/C=C/c3ccccc3)n2)n[nH]1` stands 19.9%; under `COc1cc2oc3cc(OC)c(OC)c(CC=C(C)C)c3c(=O)c2c(OC)c1CC=C(C)C`, 104%. As for `O=c1cc(-c2ccccc2)oc2cc(O)c(O)c(O)c12`, the cell viability turned out to be 86%. Under `CC1(C)C(O[C@@H]2OC[C@@H](O)[C@H](O)[C@H]2O)CC[C@]23CC24CC[C@]2(C)[C@@H]([C@@]5(C)CC[C@@H](C(C)(C)O)O5)[C@H](O)C[C@@]2(C)C4C[C@@H](O[C@@H]2O[C@H](CO)[C@@H](O)[C@H](O)[C@H]2O)C13` (stereo partly drawn) stands 91.9%; under `CC(C)[C@@H]1CC[C@@H](C)C[C@H]1OC(=O)c1ccccc1`, 109%; under `NC(=O)NCCC[C@H](N)C(=O)O`, 93.7%. Under `C=CCCCCCCCCCCCc1ccco1` stands 109%; under `Nc1cc(C(F)(F)F)c(-c2cc(N3CCOCC3)nc(N3CCOCC3)n2)cn1`, 26.9%; under `COc1c(CC(=O)c2cc3c(cc2O)OC(C)(C)C(O)C3)ccc2c1C=CC(C)(C)O2` (stereo not drawn), 98%. As to `N[C@@H](C(=O)O)[C@@H](O)[C@H](O)[C@H](O)CO`, the cell viability was 106%.

In the case of `CCNC(=O)CC[C@H](N)C(=O)O`, the cell viability is 92.2%. Under `Cc1ccc(NC(=O)c2ccc(CN3CCN(C)CC3)cc2)cc1Nc1nccc(-c2cccnc2)n1` [Imatinib Mesylate] stands 37.8%; under `Cc1cn(-c2cc(NC(=O)c3ccc(C)c(Nc4nccc(-c5cccnc5)n4)c3)cc(C(F)(F)F)c2)cn1` [Nilotinib (AMN-107)], 50.6%. For `Cc1cccc(Nc2nc(-c3ccncc3)cs2)c1`, the cell viability was 98.9%. Under `Cc1ccc(NC(=O)c2ccc(CN3CCN(C)CC3)cc2)cc1Nc1nc(-c2cccnc2)cs1` [Masitinib (AB1010)] stands 25.7%.

As for `CO[C@H]1[C@H](O)[C@@H](O)[C@H](O)[C@H](O)[C@H]1O`, the cell viability was 95.8%. Next, `COc1ccc2c(=O)c(OC)c(-c3ccccc3)oc2c1`: 89.8%; `COc1cc(-c2coc3cc(OC)c(OC)c(OC)c3c2=O)cc(OC)c1OC`: 96%; `C=C1/C(=C\C=C2/CCC[C@]3(C)[C@@H]([C@H](C)/C=C/[C@H](C)C(C)C)CC[C@@H]23)C[C@@H](O)C[C@@H]1O` [Doxercalciferol (Hectorol)]: 99.3%.

As for `CC(=O)NCCc1ccc(O)c(-c2c(O)c(O)c3c(c2O)C(=O)c2c(cc(O)c(C(=O)O)c2C(=O)O)C3=O)c1`, the cell viability was 102%.

Regarding `COc1cc(OC)c2c(=O)cc(-c3ccccc3)oc2c1`, the cell viability turned out to be 90.2%.
